Among all 65,000 compounds or so, about 3,600 (5.5%) were called active. The sample holds actives, similar compounds and a random draw of the others, so the mix is not that of the screen.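 The calls were made as follows: active = at 10 µM, mean starting fluorescence two-fold or more over control wells; inactive = the rest.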
Assay: intrinsic fluorescence of library compounds, ex339/em460 – biochemical, MLSMR library, data from DPM-DC assay, artefact control, profiling panel (AID 709);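 also: signal is the first read of a kinetic run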
Details: compound autofluorescence, ex339/em460 nm, NADH buffer; at 10 µM; stronger effect = higher value; 1 = no-compound wells, NADH background

Row | SMILES | fluorescence fold increase
1 | CCOc1ccc2[nH]c(=O)c(CN(Cc3nnnn3Cc3ccccc3)CC3CCCO3)cc2c1 (stereo not drawn) | 2.24 (active)
2 | CCOC(=O)CSC1=C(C#N)C(c2sccc2C)CC(=O)N1 (stereo not drawn) | 1.13 (inactive)
3 | c1ccc(-c2cn3cccnc3n2)cc1 | 2.51 (active)
4 | CC1CN(C(=O)c2ccc3c(c2)OCO3)OC(c2ccccc2)O1 (stereo not drawn) | 1.07 (inactive)
5 | Cc1ccc(C(=O)NCCNS(=O)(=O)c2ccccc2)cc1 | 1.02 (inactive)
6 | Cn1c(C(=O)NCCCN2CCCCC2)cc2sccc21 | 1.19 (inactive)
7 | CCOc1ccc(-n2c(SC(C)C(=O)OC)nc3c(c2=O)SCC3)cc1 (stereo not drawn) | 1.06 (inactive)
8 | COC(=O)c1ccccc1NC(=O)c1ccccc1NS(C)(=O)=O | 1.13 (inactive)
9 | O=c1c2cc3c(=O)n(CC4CCCO4)c(=O)c3cc2c(=O)n1CC1CCCO1 (stereo not drawn) | 1.07 (inactive)
10 | COc1ccccc1-n1c(CNC(=O)c2ccccc2)nnc1SCC(=O)Nc1nnc(C)s1 | 1.12 (inactive)
11 | CC(C)(O)C#Cc1ccc(C(=O)N2CCC(C(N)=O)(N3CCCCC3)CC2)cc1 | 1.1 (inactive)
12 | CC(=O)c1ccc(NC(=O)N[C@@H](Cc2ccccc2)C(=O)O)cc1 | 1.09 (inactive)
13 | CC(C)(C)NC(=O)C(c1ccco1)N(Cc1ccc2c(c1)OCO2)C(=O)Cn1nnc2ccccc21 (stereo not drawn) | 1.1 (inactive)
14 | CCN(CC)Cc1c(C(=O)OC)nnn1-c1nonc1N | 1.05 (inactive)
15 | CC(Cc1cccs1)NC(=O)NC1CCCCC1 (stereo not drawn) | 1.06 (inactive)
16 | Cn1c(=O)[nH]c(=O)c2c1nc(Br)n2CCCCSc1nc2ccccc2o1 | 1.1 (inactive)
17 | O=C(NC12CC3CC(CC(C3)C1)C2)N1CCCC(CO)C1 (stereo not drawn) | 1.11 (inactive)
18 | COC(=O)c1cn(C)c2ccc(S(=O)(=O)N3CC(C)CC(C)C3)cc2c1=O (stereo not drawn) | 0.95 (inactive)
19 | Cc1ccc(S(=O)(=O)c2nc(NCCCn3ccnc3)sc2Cl)cc1 | 1.12 (inactive)
20 | COc1cc(OC)c(NC(=O)c2ccc(Br)o2)cc1Cl | 1.09 (inactive)
21 | Cc1cccc(-n2c(N)cc(=O)nc2SC(C)C(=O)NC2CCCCC2)c1 (stereo not drawn) | 1.06 (inactive)
22 | COc1ccc(-c2cc(C(F)(F)F)n3nc(C(=O)N4CCOCC4)c(Cl)c3n2)cc1 | 1.17 (inactive)
23 | CCN(CC)c1ccc2cc(C(=O)O)c(=O)oc2c1 | 2.71 (active)
24 | Cc1cc(C)c2cc(CN(Cc3cccs3)Cc3nnnn3CC3CCCO3)c(=O)[nH]c2c1 (stereo not drawn) | 1.16 (inactive)
25 | Cc1ccc(S(=O)(=O)Nc2ccc3ncccc3c2)cc1 | 1.18 (inactive)

Row | SMILES | fluorescence fold increase
26 | COCCCNC(=O)c1c(F)c(F)c(F)c(F)c1F | 1.04 (inactive)
27 | O=C(COc1ccc2c3c(c(=O)oc2c1)CCC3)NC1CCCCC1 | 2.13 (active)
28 | COc1ccc(OC)c(C(=O)CSc2nnc(-c3cccs3)o2)c1 | 3.64 (active)
29 | Fc1cc(F)c2nc(N3CCOCC3)sc2c1 | 1.07 (inactive)
30 | Cc1nc2ccc(NC(=O)N3CCC(c4ccccc4)C3)cc2nc1C (stereo not drawn) | 2.93 (active)
31 | O=P(c1ccc2c(c1)OCCO2)(N1CCOCC1)N1CCOCC1 | 1.13 (inactive)
32 | CCOC(=O)N1CCN(C(=O)c2ccc(S(=O)(=O)c3ccc(C)cc3)c(NC(C)=O)c2)CC1 | 1.2 (inactive)
33 | CCOc1cccc(NC(=O)C2CCCN(S(=O)(=O)c3ccc(OC)cc3)C2)c1 (stereo not drawn) | 1.02 (inactive)
34 | CC1Cc2cc(/C(O)=C3\C(=O)C(=O)N(CCN4CCOCC4)C3c3ccccc3F)ccc2O1 (stereo not drawn) | 1.11 (inactive)
35 | Cc1nc2nc(COc3ccccc3)[nH]n2c(=O)c1Cc1ccccc1 | 1.09 (inactive)
36 | COc1ccc(N2CCN(C(c3cc4ccc(C)cc4[nH]c3=O)c3nnnn3C3CCCC3)CC2)cc1 (stereo not drawn) | 1.25 (inactive)
37 | Nc1nonc1-c1noc(-c2ccc(Br)o2)n1 | 1.07 (inactive)
38 | CCOC(=O)c1sc(/N=C/Nc2nc(C)c(C(=O)OCC)s2)nc1C | 4.03 (active)
39 | O=C(Nc1nccs1)C1CCCN1S(=O)(=O)c1cccc2cccnc12 (stereo not drawn) | 1 (inactive)
40 | Cc1ccc(N(C(=O)CC2NC(=O)NC2=O)C2(C(=O)NC3CCCC3)CCCCC2)cc1 (stereo not drawn) | 1.11 (inactive)
41 | CC1(C)CC(=O)C=C(NCCCN2CCCC2=O)C1 | 1.11 (inactive)
42 | CCOC(=O)N1CCN(S(=O)(=O)c2cc3c(cc2C)NC(=O)CO3)CC1 | 1.11 (inactive)
43 | O=C(c1ccco1)N1CCN(c2cccc(Cl)c2)CC1 | 1.03 (inactive)
44 | CC(=O)Nn1cc2c(=O)n(C)c(=O)n(C)c2c1 | 1.03 (inactive)
45 | O=C(Nc1ccc(-c2nnc(-c3ccccc3)o2)cc1)C1CCCO1 (stereo not drawn) | 1.79 (inactive)
46 | CCCCc1nc2ccccc2c(NC(=O)CN2CCN(C)CC2)c1CCC | 1.08 (inactive)
47 | O=C(Nc1ccccc1)Nc1ccccc1C(=O)NCc1ccco1 | 1.65 (inactive)
48 | O=C(Nc1ccncc1)c1c(F)cccc1F | 1.11 (inactive)
49 | Cc1nc(SC(C)C)[nH]c(=O)c1Cc1ccccc1 | 1.11 (inactive)
50 | COc1cccc(C(=O)c2cc3ccc(O)cc3oc2=O)c1 | 1.05 (inactive)

Row | SMILES | fluorescence fold increase
51 | Cc1ccc2c(c1)sc1ncc(NC(=O)c3ccccc3)c(=O)n12 | 2.43 (active)
52 | COc1ccc(N2CCN(C(=O)CSc3nc4cc(OC)c(OC)cc4cc3C#N)CC2)cc1 | 1.03 (inactive)
53 | C=C(C)Cn1c(SCC(=O)NCc2ccco2)nc2sc3c(c2c1=O)CCC3 | 1.09 (inactive)
54 | CCOc1ccc(S(=O)(=O)n2ccnc2)c2ccccc12 | 1.04 (inactive)
55 | COc1ccc(CCn2c(-c3ccco3)nc3nc4ccccc4nc32)cc1OC | 1.07 (inactive)
56 | CN1C(=O)c2ccc(NC(=O)C3CCCCC3)cc2C1=O | 4.96 (active)
57 | Cc1nnc(SCC(=O)NCc2ccccc2)s1 | 1.06 (inactive)
58 | O=C1CCCC2=C1C(c1cccs1)n1nc(SCc3ccccc3)nc1N2 (stereo not drawn) | 2.52 (active)
59 | CCOC(=O)c1sc2nc(CSCC(=O)OCc3ccc(C(=O)OC)o3)[nH]c(=O)c2c1C | 1.46 (inactive)
60 | O=C(Oc1cccnc1)c1cc2ccccc2oc1=O | 1.24 (inactive)
61 | c1ccc(CSc2nnc(-c3ccco3)n2Cc2ccccc2)cc1 | 1.15 (inactive)
62 | CCCOC(=O)CC1C(=O)NCCN1Cc1ccc(F)cc1 (stereo not drawn) | 1.06 (inactive)
63 | CCn1c(=N)c(C(=O)NCCCOC)cc2c(=O)n3cccc(C)c3nc21 | 3.83 (active)
64 | Cc1cn(C2C=CC(CO)O2)c(=O)[nH]c1=O (stereo not drawn) | 1.07 (inactive)
65 | COC(=O)c1ccc2c(c1)S(=O)(=O)NC(=NCCCN1CCOCC1)S2 | 1.06 (inactive)
66 | Cn1c(CNc2nc(-c3ccccc3)cs2)nnc1SCC(=O)c1ccccc1 | 1.05 (inactive)
67 | COc1ccc(CC(=O)Nc2ccc(-c3nnc(-c4ccc(C)cc4)o3)cc2)cc1 | 2.89 (active)
68 | CS(=O)(=O)N1CCN(C(=O)c2cc3ccccc3oc2=O)CC1 | 1.14 (inactive)
69 | COc1ccc(Cl)cc1S(=O)(=O)N1CCN(CC(=O)C(C)(C)C)CC1 | 0.9 (inactive)
70 | CCn1c(=O)cc(SCC(=O)NCc2ccc3c(c2)OCO3)c2ccccc21 | 1.2 (inactive)
71 | COc1ccc2[nH]c(=O)c(-c3noc(-c4ccc(F)cc4)n3)cc2c1 | 1.38 (inactive)
72 | CC1CCc2c(sc(NC(=O)c3ccc(Cn4cc(Br)cn4)o3)c2C(N)=O)C1 (stereo not drawn) | 3.78 (active)
73 | CCOc1ccc2nc(N3CCCN(C(=O)Nc4ccccc4C)CC3)c(C#N)cc2c1 | 1.7 (inactive)
74 | N#Cc1c(N)sc2c1CCN(C(=O)OCc1ccccc1)C2 | 1.12 (inactive)
75 | CCOC(=O)c1cc2cc(-c3c(C(=O)OCC)oc4cc(O)cc(O)c4c3=O)ccc2o1 | 1.11 (inactive)

Row | SMILES | fluorescence fold increase
76 | O=C(C1CCN(S(=O)(=O)Cc2ccccc2)CC1)N1CCCc2ccccc21 | 1.08 (inactive)
77 | O=[n+]1c2c(n([O-])c3cc(Br)ccc31)CCC2 | 1.07 (inactive)
78 | Cc1onc(-c2ccccc2)c1C(=O)N1CCOCC1 | 1.04 (inactive)
79 | Cc1nn2c3cc(N4CCOCC4)ccc3nc2c2ccccc12 | 1.11 (inactive)
80 | C/C(=C\c1ccco1)C1Nc2cccc3cccc(c23)N1 | 1.19 (inactive)
81 | O=C(O)C1CCN1C1CCCCC1 (stereo not drawn) | 0.88 (inactive)
82 | CCc1nc(N2CCN(c3nc(C)cc(C)n3)CC2)c2oc3ccccc3c2n1 | 2.49 (active)
83 | O=C(CC1N=C2c3ccccc3N=C(SCc3ccccc3Cl)N2C1=O)NCc1ccco1 (stereo not drawn) | 1.58 (inactive)
84 | CCC1(C)N(O)C(C)(C)C(c2ccc(OC)cc2)=[N+]1[O-] (stereo not drawn) | 1.08 (inactive)
85 | c1ccc(-n2ncc3c2ncn2c(CSc4nc5ccccc5s4)nnc32)cc1 | 1.81 (inactive)
86 | CC(=O)Nc1ccc(-c2cn3cccnc3n2)cc1 | 5.32 (active)
87 | CC(c1nnc(SCC(=O)Nc2sccc2C#N)n1-c1ccc(Cl)cc1)N(C)C (stereo not drawn) | 1.06 (inactive)
88 | Cc1occc1C(=O)Nc1cccc(Cn2cccn2)c1 | 1.14 (inactive)
89 | COc1ccc(CC(=O)Nc2ccc(-c3nnc(-c4ccccc4)o3)cc2)cc1 | 2.23 (active)
90 | COc1ccc2[nH]c(=O)c(CN(Cc3nnnn3CCc3ccccc3)CC3CCCO3)cc2c1 (stereo not drawn) | 2.03 (active)
91 | COCCNC(=O)COc1ccc(C)c(C)c1 | 1.07 (inactive)
92 | C=CCn1c(N)c(C(=O)OCC(C)C)c2nc3ccccc3nc21 | 3.79 (active)
93 | N#Cc1c2c(c(-c3ccccc3)[nH]c1=O)CCCC2 | 1.02 (inactive)
94 | CCCCc1nccn1CCn1ccnc1CCCC | 1.03 (inactive)
95 | CNC(=O)c1cc2c(ccc3ccccc32)oc1=N | 2.32 (active)
96 | Cc1ccc2cccc(S(=O)(=O)N3CCN(c4ccccc4F)CC3)c2n1 | 1.14 (inactive)
97 | CCCCNc1nc2ccccc2nc1NS(=O)(=O)c1cccs1 | 1.35 (inactive)
98 | CCOC(=O)c1ccc(COC(=O)c2cc(=O)[nH]c3ccccc23)o1 | 2.1 (active)

Reference: PubChem BioAssay AID709 (SRMLSC, 2007)
